Consider 14 compounds from PubChem BioAssay.

SMILES strings stand for the structures. Activity calls are given as the source filed them.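 Rule for the calls, unless noted: active = inhibition at or above 50% at 10 µM; inactive = inhibition below 50%.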 Where a SMILES comes first, the peptide text is derived from it. The star is where a group is joined. Boc = CC(C)(C)OC(=O)*

A short description of experiment [1]: inhibitors of TNFa-induced NFkB p65 translocation, primary screen, imaging, HUVEC, MLSMR starter and 10KST1 sets (AID 438;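 active = inhibition above 20% together with a positive visual image hit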;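 note: compound added about 3h40 before a 20 min TNFalpha stimulation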;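 for inhibition: signal is the nuclear over cytoplasmic p65 intensity ratio per well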). As to conditions: HUVEC TNFa-induced p65 nuclear translocation; cell count: measured here: nuclei count (cytotoxicity indicator), at 2.08 µM; inhibition: at 2 µM, stronger effect = higher value, 0% TNFa-plus-vehicle, 100% no-TNFa wells.
A short description of experiment [2]: reduction of polyQ htt aggregates in cells – imaging, exon1htt(103Q)mCFP cells, high-content imaging, primary screen (AID 483;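 active = visual image review flags a hit and inhibition of aggregation exceeds 20%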;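 note: compound exposure lasted 3 days before fixation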;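 for nuclei count: percent of the per-plate median nuclei count of sample wells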). As to conditions: exon1htt(103Q)mCFP cell line, aggregate imaging, at 2 µM; inhibition of aggregation: stronger effect = higher value; nuclei count: measured here: cell count, toxicity.
A short description of experiment [3]: endothelial E-selectin expression blockers – imaging, HUVEC, immunofluorescence, MLSMR starter and 10KST1 sets, primary screen (AID 487;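 active = visually confirmed hit in the image check and inhibition above 20%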;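 for inhibition: signal is fraction of cell area covered by stained E-selectin grains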;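 for nuclei count: 100% = median nuclei count of all wells on the same plate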). As to conditions: HUVEC TNFalpha-induced E-selectin immunofluorescence imaging, at 2 µM; inhibition: stronger effect = higher value; nuclei count: measured here: cell number, toxicity.
The target of experiment [4] is Voltage-gated potassium channel subunit beta-2 (Rattus norvegicus) (UniProt P62483). In words: inhibitors of rat Kvbeta2 reductase activity – biochemical, NADPH fluorescence, primary screen (AID 622;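 active = fluorescence slope higher than the sample average by over 3 SD, cut at about -0.22 in these data, passing the limit was not always enough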;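 note: slope of raw intensity against log time taken from 70 to 1610 s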). As to conditions: recombinant KvBeta, 4-cyanobenzaldehyde reduction, at 10 µM, stronger effect = higher value.
The target is the same in experiment [5]. In words: enhancers of rat Kvbeta2 NADPH turnover – biochemical, NADPH fluorescence, primary screen (AID 623;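 active = NADPH fluorescence slope more negative than the mean of all samples by about 3 SD, 99.7% confidence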;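 note: fluorescence intensity change per second fitted from 20 to 320 s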). As to conditions: Recombinant KvBeta, NADPH fluorescence decrease slope, 10 min; at 10 µM; stronger effect = lower value.
For experiment [6], the target named is Alpha-2C adrenergic receptor (Homo sapiens) (UniProt P18825). Briefly: compounds altering alpha2C-coupled GIRK flux – cell-based, HEK293 alpha2C/GIRK1/2, thallium flux, primary screen (AID 624;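 active = fluorescence slope after compound addition differing from the mean of all screened samples at 99.7% confidence, in either direction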;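 note: slope of fluorescence ratio to pre-addition baseline per second over 15 to 24 s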). To be noted: thallium flux BTC fluorescence, at 10 µM, actives lie on both sides.
Experiment [7] can be described thus: blockers of RIG-like receptor reporter activation – cell-based, Sendai virus stimulus, luciferase, 10K MLSCN set, TLR/RLR signaling modifier project, primary screen (AID 602276).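 Note: firefly luciferase from ISG56 promoter only with Renilla not read in this screen; 0% = Sendai virus plus DMSO and 100% = medium plus DMSO without virus.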 As to conditions: HEK293 RL24 IRF3 luciferase reporter, at 10 µM, stronger effect = higher value. A general note: Reporter assays use an easily measured gene product as a stand-in for the process of interest.

Experiment [8] can be described thus: TLR3 IRF3 reporter activation blockers – cell-based, poly I:C stimulus, luciferase, 10K MLSCN set, primary screen (AID 602277;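 active = inhibition of the reporter signal at or above 50%; inactive = inhibition below 50%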). To be noted: HEK293-TLR3 RL24 IRF3 luciferase reporter, at 10 µM, stronger effect = higher value.

Sequence of Alpha-2C adrenergic receptor (Homo sapiens) (P18825 whole entry, looked up): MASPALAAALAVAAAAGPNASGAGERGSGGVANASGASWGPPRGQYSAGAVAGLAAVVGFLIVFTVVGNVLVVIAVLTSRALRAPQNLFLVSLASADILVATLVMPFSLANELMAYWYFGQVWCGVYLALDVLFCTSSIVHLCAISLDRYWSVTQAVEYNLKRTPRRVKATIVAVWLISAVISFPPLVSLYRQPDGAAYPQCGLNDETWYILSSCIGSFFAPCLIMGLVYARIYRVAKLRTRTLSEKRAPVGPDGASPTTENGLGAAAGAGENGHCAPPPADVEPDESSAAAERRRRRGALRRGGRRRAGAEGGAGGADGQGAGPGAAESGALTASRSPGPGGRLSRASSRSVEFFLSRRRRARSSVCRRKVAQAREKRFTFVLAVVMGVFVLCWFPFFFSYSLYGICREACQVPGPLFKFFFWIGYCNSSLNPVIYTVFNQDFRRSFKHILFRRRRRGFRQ
Sequence of Voltage-gated potassium channel subunit beta-2 (Rattus norvegicus) (P62483 whole entry, looked up): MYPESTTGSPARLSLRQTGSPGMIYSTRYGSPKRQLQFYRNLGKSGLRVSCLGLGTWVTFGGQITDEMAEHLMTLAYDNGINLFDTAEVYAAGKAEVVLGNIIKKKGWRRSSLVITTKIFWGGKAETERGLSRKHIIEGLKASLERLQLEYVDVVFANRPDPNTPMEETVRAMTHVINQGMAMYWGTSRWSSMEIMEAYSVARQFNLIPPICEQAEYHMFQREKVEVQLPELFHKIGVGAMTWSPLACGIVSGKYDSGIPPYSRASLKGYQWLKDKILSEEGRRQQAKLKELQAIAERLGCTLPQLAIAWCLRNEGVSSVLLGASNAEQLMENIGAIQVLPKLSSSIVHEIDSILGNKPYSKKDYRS

As usually defined, the inhibition is the relative decrease from the control value, in per cent. For the compound `CCOc1ccc(N2C(N)=NC(N)=NC2(C)C)cc1`, the cell count in experiment [1] worked out at 401. For the same compound, the inhibition in experiment [1] was 2.5% (inactive); in experiment [3], -19.5% (inactive); in experiment [7], 11.2% (inactive); in experiment [8], 26.1% (inactive). In experiment [2], the inhibition of aggregation is 5.2% (inactive). Further, the nuclei count came to 103% in experiment [2] and 105% in experiment [3]. For the same compound, the fluorescence slope in experiment [4] is -0.644 (inactive). The NADPH fluorescence slope in experiment [5] was 5.9e-05 (inactive). The slope in experiment [6] was 0.00717 (inactive).

As to `CCN(CC)CCN1C(=O)C(=O)/C(=C(/O)c2c(C)[nH]c(C(=O)OC)c2C)C1c1ccccc1OC` (centres undefined), the cell count in experiment [1] came to 280. Also, the inhibition is 1% (inactive) in experiment [1], -11.7% (inactive) in experiment [3], 7.54% (inactive) in experiment [7] and 34.9% (inactive) in experiment [8]. Moreover, in experiment [2], the inhibition of aggregation was -20.7% (inactive). For the same compound, the nuclei count in experiment [2] was determined as 109%; in experiment [3] it was 101%. In addition, the fluorescence slope in experiment [4] was -0.454 (inactive). Also, the NADPH fluorescence slope in experiment [5] was -4.2e-05 (inactive). Also, the slope in experiment [6] is 0.00204 (inactive).

Turning to `CCOC(=O)c1c(C)[nH]c(C(=O)Cn2c(=O)c3c(ncn3CC)n(Cc3ccccc3)c2=O)c1C`, in experiment [1], the cell count was found to be 752. Also, the inhibition in experiment [1] was 4% (inactive); in experiment [3], -32.2% (inactive); in experiment [7], 15.3% (inactive); in experiment [8], 24.5% (inactive). Also, the inhibition of aggregation in experiment [2] is 8.3% (inactive). The values for the nuclei count in experiment [2] and in experiment [3] were 88.5% and 127%, respectively. In addition, the fluorescence slope in experiment [4] is -0.29 (inactive). Moreover, the NADPH fluorescence slope in experiment [5] was -3.2e-05 (inactive). Besides, the slope in experiment [6] is 0.00419 (inactive).

`O=C(NCc1ccccc1)C1CCCN1S(=O)(=O)c1cccc2cccnc12` (centres undefined): in experiment [1], the cell count is 521. The inhibition in experiment [1] was -4.4% (inactive); in experiment [3], -42.2% (inactive); in experiment [7], 3.4% (inactive); in experiment [8] it was 34.5% (inactive). In addition, the inhibition of aggregation in experiment [2] was -7.9% (inactive). In addition, the nuclei count in experiment [2] turned out to be 67.5%; in experiment [3], 111%. Further, the fluorescence slope in experiment [4] was -0.561 (inactive). Moreover, the NADPH fluorescence slope in experiment [5] was 3.4e-05 (inactive). In addition, the slope in experiment [6] is 0.00702 (inactive).

On to `CCOC(=O)CSc1nnc(Cn2nnc(-c3ccccc3)n2)n1CC`, for which the cell count in experiment [1] amounted to 415. In addition, the inhibition was -0.8% (inactive) in experiment [1], -34.4% (inactive) in experiment [3], 15.9% (inactive) in experiment [7] and 21.4% (inactive) in experiment [8]. Moreover, the inhibition of aggregation in experiment [2] is 5.4% (inactive). Besides, the nuclei count in experiment [2] amounted to 109%; in experiment [3], 164%. In addition, the fluorescence slope in experiment [4] is -0.402 (inactive). The NADPH fluorescence slope in experiment [5] is 2.4e-05 (inactive). Besides, the slope in experiment [6] was 0.006 (inactive).

On to `CC(C)(C)OC(=O)N1CCCC1C(=O)NC(Cc1ccccc1)C(=O)O` (stereo not drawn) (Boc-Pro-Phe-OH; configuration not given here), for which, in experiment [1], the cell count is 431. Also, the inhibition is 1% (inactive) in experiment [1], 21.6% (inactive) in experiment [3], 12.2% (inactive) in experiment [7] and 17.2% (inactive) in experiment [8]. The inhibition of aggregation in experiment [2] was 4.3% (inactive). For the same compound, the nuclei count in experiment [2] turned out to be 99.5%; in experiment [3], 101%. The fluorescence slope in experiment [4] is -0.607 (inactive). In addition, the NADPH fluorescence slope in experiment [5] is 1.1e-05 (inactive). Also, in experiment [6], the slope is 0.00669 (inactive).

On to `Cc1nc2sc(C(c3ccc(Br)cc3)N3CC(C)OC(C)C3)c(O)n2n1` (centres undefined), for which, in experiment [1], the cell count is 260. Moreover, the inhibition in experiment [1] is -5.4% (inactive); in experiment [3], -6.9% (inactive); in experiment [7], 4.21% (inactive); in experiment [8] it was 17.4% (inactive). Also, the inhibition of aggregation in experiment [2] was -0.8% (inactive). The results for the nuclei count in experiment [2] and in experiment [3] were 106% and 114%, respectively. Further, in experiment [4], the fluorescence slope was -0.437 (inactive). Besides, the NADPH fluorescence slope in experiment [5] is -6.3e-05 (inactive). The slope in experiment [6] was 0.00564 (inactive).

`O=C(CN1C(=O)c2ccccc2S1(=O)=O)NCc1ccccn1`: the cell count in experiment [1] came to 643. Besides, the inhibition in experiment [1] was 0% (inactive); in experiment [3] it was 5% (inactive); in experiment [7], 13.6% (inactive); in experiment [8], 26.2% (inactive). In experiment [2], the inhibition of aggregation is -6.2% (inactive). The nuclei count in experiment [2] was determined as 90.1%; in experiment [3] it was 119%. Besides, the fluorescence slope in experiment [4] is -0.61 (inactive). Further, the NADPH fluorescence slope in experiment [5] was 4e-06 (inactive). Also, in experiment [6], the slope was 0.00685 (inactive).

Turning to `Cc1cc(=O)n2nc(-c3ccccc3)sc2n1`, the cell count in experiment [1] was 563. Besides, the inhibition in experiment [1] is -1.1% (inactive); in experiment [3], -70.5% (inactive); in experiment [7], -17.6% (inactive); in experiment [8], -64.6% (inactive). For the same compound, the inhibition of aggregation in experiment [2] is -4.1% (inactive). For the same compound, the nuclei count in experiment [2] stood at 106%; in experiment [3], 108%. The fluorescence slope in experiment [4] was -0.421 (inactive). For the same compound, the NADPH fluorescence slope in experiment [5] is -9.5e-06 (inactive). Besides, in experiment [6], the slope is 0.00585 (inactive).

`O=C1CC(C2CCCO2)C(=O)N1Cc1ccccc1` (centres undefined): the cell count in experiment [1] stood at 418. Moreover, the inhibition in experiment [1] was -5.4% (inactive); in experiment [3], -1.7% (inactive); in experiment [7], -6.03% (inactive); in experiment [8], 10.9% (inactive). Further, the inhibition of aggregation in experiment [2] is 19% (inactive). The nuclei count in experiment [2] is 101%; in experiment [3], 125%. Also, the fluorescence slope in experiment [4] is -0.489 (inactive). Moreover, the NADPH fluorescence slope in experiment [5] is -3.7e-05 (inactive). In experiment [6], the slope is 0.00667 (inactive).

Consider `O=C1c2ccccc2C(Nc2ccc(-c3nc4ccccc4[nH]3)cc2)N1Cc1ccco1` (centres undefined), for which the cell count in experiment [1] turned out to be 701. Besides, the inhibition in experiment [1] was -6.8% (inactive); in experiment [3], -26.7% (inactive); in experiment [7] it was -24% (inactive); in experiment [8], -47.4% (inactive). Moreover, the inhibition of aggregation in experiment [2] was -10.2% (inactive). Also, the figures for the nuclei count in experiment [2] and in experiment [3] were 87.9% and 108%, respectively. Besides, in experiment [4], the fluorescence slope is -0.589 (inactive). Further, the NADPH fluorescence slope in experiment [5] was -2e-06 (inactive). Moreover, in experiment [6], the slope was 0.00641 (inactive).

Take `COc1ccccc1-n1c(C)nnc1SCC(=O)Nc1cccc(C(C)=O)c1`: in experiment [1], the cell count was found to be 388. The inhibition was 4.3% (inactive) in experiment [1], 52.4% (inactive) in experiment [3], 17.5% (inactive) in experiment [7] and 13.3% (inactive) in experiment [8]. Further, the inhibition of aggregation in experiment [2] was 3.5% (inactive). Also, the nuclei count was 104% in experiment [2] and 95.1% in experiment [3]. Further, the fluorescence slope in experiment [4] was -0.355 (inactive). Besides, the NADPH fluorescence slope in experiment [5] was -8e-06 (inactive). Besides, in experiment [6], the slope is 0.00484 (inactive).

As for `CN(C)S(=O)(=O)Nc1ccc(Br)cc1F`, the cell count in experiment [1] came out at 688. Besides, the inhibition in experiment [1] was -11.1% (inactive); in experiment [3] it was -24.9% (inactive); in experiment [7], 8.09% (inactive); in experiment [8] it was 15.9% (inactive). Moreover, the inhibition of aggregation in experiment [2] is 9.4% (inactive). Also, the results for the nuclei count in experiment [2] and in experiment [3] were 103% and 100%, respectively. Also, the fluorescence slope in experiment [4] was -0.439 (inactive). Besides, the NADPH fluorescence slope in experiment [5] is -8.8e-06 (inactive). In addition, in experiment [6], the slope was 0.00541 (inactive).

In the case of `CC(=O)OC1CSc2nc3ccccc3n2C1` (centres undefined), the cell count in experiment [1] stood at 393. In addition, the inhibition in experiment [1] was -9.6% (inactive); in experiment [3], 25.1% (inactive); in experiment [7], 7.55% (inactive); in experiment [8] it was 13% (inactive). Further, the inhibition of aggregation in experiment [2] was 6.2% (inactive). In addition, the nuclei count in experiment [2] stood at 99.9%; in experiment [3], 118%. In addition, the fluorescence slope in experiment [4] was -0.302 (inactive). Besides, the NADPH fluorescence slope in experiment [5] was -5.5e-05 (inactive). Further, the slope in experiment [6] was 0.00459 (inactive).
